Among the data in ChEMBL document CHEMBL4513216, “Probing the Open Global Health Chemical Diversity Library for Multistage-Active Starting Points for Next-Generation Antimalarials” (ACS Infect Dis, 2020) are INHIBITION values, retold here.

Hit rate of the full screen: of about 65,000 compounds, about 2,100 (3.2%) showed an effect of 50% or more. The median lay at about -52%. The list comes from a sample in which strong results are over-represented; it also holds similar structures and randomly drawn compounds.

The test has as its system Plasmodium falciparum. Nature of the test: Screen against P. falciparum Asexual Blood Stage (ABS), at 5uM. It is filed as functional, Dd2. As to conditions: tested at 5 uM.
Consider `COC[C@]1(O)CCN(C2CCN(c3ccc(OC)cc3)CC2)CC1(C)C`, for which the INHIBITION is -57.6%.

Take `Cc1cc(CN2CCC(CNS(=O)(=O)c3ccccc3Cl)CC2)c(C)o1`: the INHIBITION was 53.6%. With `CN(C)[C@@H]1C[C@@H](CO)N(C(=O)Nc2ccc(SC(F)(F)F)cc2)C1` the figure was 7.77%; with `c1cnnc(N2CCCC2CNCCc2cccs2)c1` (stereo not given), 40%; with `CN(Cc1ccsc1)C(=O)c1cc2c([nH]c1=O)CCCC2=O`, -198%.

As to `CCn1cc(CNCC(c2ccc(C)s2)N2CCOCC2)cn1` (stereo not given), the INHIBITION is on record as 65.7%.

For the molecule `COCCN1C[C@H]2[C@@H](C1)N(Cc1cnn(C)c1)CC[C@H]2OC`, the INHIBITION was -59.7%. In the case of `COCC(Nc1ncnc2c1CCNCC2)c1ccccn1` (stereo not given), the INHIBITION is reported as -66.2%. In the case of `Cc1nc(CN2CCCC(N(C)CCCc3ccccc3)C2)no1` (stereo not given), the INHIBITION is -0.463%. With `CNC(=O)NC(=O)CN1CCCC(Cc2ccccc2OC)C1` (stereo not given) the figure was -87.4%. As for `CC1CCCN(CCNC(=O)c2ccn(-c3ccc(F)cc3)n2)C1` (stereo not given), the INHIBITION worked out at 50.2%. With `O=S(=O)(c1ccc(Cl)s1)N1CCN(Cc2nc(-c3ccco3)cs2)CC1` the figure was -66%; with `CCCn1ncc(CN(Cc2ccsc2)Cc2ccco2)c1C`, -122%. Turning to `CC(C)c1nnc2ccc(N3CCC(C(=O)Nc4nccs4)CC3)nn12`, the INHIBITION is 66.9%. With `Cc1cnn(C2CN(CC(=O)NCCCc3ccccc3)C2)c1` the figure was -108%.

Turning to `CC(C)(CN1CCC(Cc2ccc(C(=O)O)cc2)C1)N1CCOCC1` (stereo not given), the INHIBITION was -29.2%. For `Cc1cc(N(C)CCN(C)C2CCCC2)n2nc(C)cc2n1`, the INHIBITION is recorded as 55.7%.

Consider `COc1c(CNC2CCc3cc(F)ccc32)c(C)nn1C` (stereo not given), for which the INHIBITION is given as 28.1%. `Cc1nc(CN2CCC3(CC2)CC(=O)N(C)c2ccccc23)cs1`: the INHIBITION is given as -87.3%.

For `CSC(C)C(=O)N(C)CCCc1cc(-c2ccccc2)no1` (stereo not given), the INHIBITION is given as -25.3%. With `Cc1nc(CN(C)c2nccc(N(C)C)n2)cs1` the figure was 27.2%; with `COc1cccc(Cn2ncnc2CCC(C)N2CCN(C)CC2)c1` (stereo not given), -99.9%; with `Cc1nn(C)cc1-c1ccnc(N(C)Cc2noc(C(C)C)n2)n1`, -32.2%. With `Fc1cccc(C2CCCN2Cc2nnnn2C2CC2)c1` (stereo not given) the figure was -26.9%; with `O=C(c1cc(-n2cccn2)ccc1Cl)N1CCCC(N2CCCC2)C1` (stereo not given), 65.8%; with `COCCCC1CCCN(Cc2c(C)ccc3ncccc23)C1` (stereo not given), 37.2%. With `CC(C)CN1CCn2c(nc3cc(C(=O)NC(C)C)ccc32)C1` the figure was -53.7%; with `CCCn1ncc(CN2C[C@@H]3CCCN3C[C@H]2Cc2ccccc2)c1C`, 57.8%; with `O=C(CC1CN(Cc2ccccc2)CCO1)NCCN1CCOCC1` (stereo not given), -108%. In the case of `CN1CCCCC1c1cncc(N2CCC(O)CC2)n1` (stereo not given), the INHIBITION is -68.9%.

In the case of `CCN1C(=O)CCCC12CCCN(C(=O)c1ccncc1F)C2` (stereo not given), the INHIBITION is recorded as -46.7%. With `CCC[C@H]1CN(S(=O)(=O)c2ccccc2)C[C@@H]1N` the figure was 16.5%; with `Cc1cc(C)c2nc(C)c(C(=O)N3CCC(CCN(C)C)CC3)cc2c1`, -87.5%. With `O=C(NC1CCNCC1)C1(N2CCCCC2)Cc2ccccc2C1` the figure was 62.9%; with `c1ccc(CN2CCC(NCCc3ccc4c(c3)CCO4)CC2)nc1`, 36%; with `CN1CCc2nc(C3CCCN(C(=O)CC(C)(C)C)C3)ncc2C1` (stereo not given), -102%. For `C[C@@H]1CN(C2(C(=O)N3CCNCC3)Cc3ccccc3C2)C[C@H](C)O1`, the INHIBITION came to 63.4%. With `CC(=O)N1CCCC1c1cccc(Cc2ccccc2F)n1` (stereo not given) the figure was -89.4%.

As to `CN1CCCN(c2nc3c(cnn3C(C)(C)C)c(=O)[nH]2)CC1`, the INHIBITION is given as -12.6%. With `CC(=O)N1CCCN(Cc2ccon2)c2ccccc21` the figure was -22.6%; with `Cc1sc2nc(CCN)nc(N3CCS(=O)(=O)CC3)c2c1C`, -119%. With `CC(c1ccccc1)N1CCC(NC(=O)CCc2ccsc2)CC1` (stereo not given) the figure was 54.8%. With `CCN1CCC2(C=C(C(=O)N(C)C)c3ccccc32)CC1` the figure was -0.272%; with `Cc1nc(C2CCCN2CC(=O)NCCOc2ccccc2)no1` (stereo not given), -62.7%; with `CCN1CCN(C)C(=O)C12CCN(Cc1cccc(C)c1)CC2`, 41.8%. For `Cc1cc2ccccc2n1CCC(=O)N1CCCC(O)(CN(C)C)CC1` (stereo not given), the INHIBITION turned out to be 55.2%.

As for `Cc1noc(Cl)c1CCC(=O)N1CCc2sccc2C1`, the INHIBITION stood at 54.4%. As to `O=S1(=O)CCC(CNS(=O)(=O)N2CCc3ccccc3C2)C1` (stereo not given), the INHIBITION is on record as -114%. For the molecule `CCN1CCCN(C(=O)c2ccc(NC(=O)CC(C)C)c(C)c2)CC1`, the INHIBITION is given as -98.5%. With `Cc1cc(C)c(CNC(=O)c2ccc3c(c2)CCC3)c(=O)[nH]1` the figure was -48.6%. With `Nc1cc2c(nn1)CCN(C(=O)CCC1CCCCC1)C2` the figure was -69.7%; with `CC(=O)N(Cc1noc(C)n1)C1CCN(CCOc2ccccc2)C1` (stereo not given), -79.1%. With `Cc1[nH]c2ccccc2c1-c1ccnc(N[C@H](CO)CC(C)C)n1` the figure was 51.9%. As to `Nc1cc(-c2cc(O)cc(C(=O)O)c2)c2cc[nH]c2n1`, the INHIBITION was -9.72%. With `CC(O)CN1CCN(Cc2csc(-c3ncccn3)n2)CC1` (stereo not given) the figure was -107%; with `CC(C)[C@@H]1CN(CCCOc2ccc(F)cc2)C[C@H]1NS(C)(=O)=O`, 53.7%; with `CN(C)C(=O)C1CN(Cc2ccsc2)Cc2ccnn2C1` (stereo not given), -99.4%. With `c1cc(CN2CCCC2)ccc1CNc1cncc2nnnn12` the figure was -31.2%; with `CC1CCCCN1CCNC(=O)c1ccn(-c2cccc(F)c2)n1` (stereo not given), 64.3%. With `CCCN(C(=O)c1ccccn1)c1nc2c(s1)CCc1c-2cnn1C` the figure was 38.1%; with `O=C1NCC2(CCC(C(=O)N3CCC(O)CC3)CC2)Oc2ccccc21` (stereo not given), -99.2%; with `Cc1ccc(C(C)NC(=O)CSCC(N)=O)cc1` (stereo not given), -54.8%. With `CN(C)CCNC(=O)CCC1CCN(C(=O)c2ccc(Cl)cc2O)CC1`, the INHIBITION is given as -57.2%. With `COc1ccc(OC)c(CN2CCC(c3cc(O)nc(C)n3)C2)c1` (stereo not given) the figure was -1.68%; with `CCn1c(CN(C)Cc2cnc(C)s2)nc2c(F)cccc21`, -30.4%; with `N#Cc1cccnc1N1CCC(Nc2ccccc2)C1` (stereo not given), -76.7%. Regarding `COCC(=O)N1CCC(Oc2cccc(C)c2)CC1`, the INHIBITION is listed as -127%.

As for `CCc1nc(C2CCCN2Cc2nnc(C3CCC3)o2)no1` (stereo not given), the INHIBITION is recorded as -88%.

`COc1ncccc1C(=O)N1CC[C@H]2C[C@H](c3ccncn3)O[C@@H]2C1`: the INHIBITION was -27.7%. As for `Cc1nc2ccccc2nc1CN1CCCC(Cn2cncn2)C1` (stereo not given), the INHIBITION was -96.3%. With `O=C([C@@H]1CC[C@@H]2[C@@H](CCN2Cc2ccoc2)O1)N1CCCC1` the figure was -94.6%.

In the case of `Cc1nc(CNC(=O)c2ccc3c(c2)nc(N2CCOCC2)n3C)cs1`, the INHIBITION is reported as -33.8%. With `CC(SCCC(=O)NC(N)=O)c1ccc(F)cc1F` (stereo not given) the figure was -47%. With `Cc1ccc2c(n1)N(CCN(C)C)CCN(Cc1c(C)noc1C)C2` the figure was 63.1%; with `CCc1ncc(CN2C[C@@H]3C[C@@H](O)CN3C[C@@H]2Cc2ccccc2)cn1`, -55%; with `CN(Cc1cccnc1)c1nc(-c2ccccn2)nc2c1CCNCC2`, 55.3%. As to `Cc1ccccc1SCC(=O)NS(=O)(=O)c1ccc2c(c1)OCCO2`, the INHIBITION is recorded as -14.4%.

On to `Cc1cc(=O)n2nc(Oc3cccc(I)c3)sc2n1`, for which the INHIBITION amounted to 56.4%. As to `Cc1nccc(N[C@H]2CN(CCS(C)(=O)=O)C[C@@H]2C2CC2)n1`, the INHIBITION is on record as -88.4%. With `CC(C)c1nn(C)c(N(C)C)c1CNCc1ccccc1CO` the figure was 44.8%.

Take `CSCC(C)N(C)C(=O)c1nn(-c2ccc(F)cc2C)cc1O` (stereo not given): the INHIBITION is listed as -118%.

In the case of `COCC1Cn2nnc(-c3cnn(C)c3)c2CN1Cc1ccoc1` (stereo not given), the INHIBITION is 28.8%. With `CCCC(NC(=O)c1cc(C)c(F)cc1F)c1nnn[nH]1` (stereo not given) the figure was -94.1%; with `c1ccc(CN2Cc3nccn3CC(Cn3cccn3)C2)nc1` (stereo not given), -16.2%; with `CC(C)[C@@H]1CN(Cc2ccsc2)C[C@H]1NS(=O)(=O)N(C)C`, 66.3%.

On to `COCCOCC1(CNC(=O)c2ccc(OC)cc2)C[C@@H](O)[C@@H](O)C1` (stereo not given in full), for which the INHIBITION amounted to -102%. Consider `CN(Cc1ccco1)[C@@H]1CN(Cc2ccc(F)cc2)[C@@H]2CCCO[C@H]12`, for which the INHIBITION is 56.5%. `Cc1cnn(CC2CCCN2C(=O)c2ccc(OC(C)C)nc2)c1` (stereo not given): the INHIBITION came to -94.7%. `CNc1ccc(CC2CCCN(Cc3c[nH]cn3)C2)nn1` (stereo not given): the INHIBITION was -105%. With `O=C(c1ccco1)N1CCCC2(CCN(c3nncs3)C2)C1` (stereo not given) the figure was -157%.

On to `c1cc(-c2ccc3c(c2)CCC32CCN(c3nncs3)CC2)co1`, for which the INHIBITION is on record as 3.66%. Take `Cc1cnn(C2CN(Cc3nnc(Cc4ccccc4)o3)C2)c1`: the INHIBITION is 51.8%. With `Cc1ccc(OC2(C(=O)N(C)Cc3ccoc3)CCNCC2)cc1` the figure was 63.5%; with `CCOC(=O)N1CCN(c2nc(NCCCO)c3ccccc3n2)CC1`, -50.8%; with `Cc1ccc(Nc2nccc(C3CCCN(CC(=O)N(C)C)C3)n2)nc1` (stereo not given), -3.51%. With `COc1ccc(C(NCc2cccc(C#N)c2)C2CC2)cc1` (stereo not given) the figure was 48.3%; with `COc1ccc(CNCCc2cc(F)cc3c2OCOC3)cc1OC`, 21.3%. With `CCNC(c1cccnc1)c1ccc(F)c(C)c1` (stereo not given) the figure was 25.4%; with `COc1cc(NC2CCS(=O)(=O)CC2)ncn1`, -119%. For the molecule `Fc1cccc(C(NCc2ncc[nH]2)c2ccccc2)c1` (stereo not given), the INHIBITION worked out at 69.1%. With `COc1cccc(-c2noc(C3CCN(Cc4ccccc4F)C3)n2)c1` (stereo not given) the figure was -118%; with `CC(=O)N1CCN(C(=O)c2cc(C(C)C)no2)[C@H]2CS(=O)(=O)C[C@H]21`, -67%; with `Cc1cnn(CC2CCCN2Cc2nc3ccccc3nc2C)c1` (stereo not given), -88.9%. For the molecule `COC(=O)[C@H]1C[C@@H](O)CCN1S(=O)(=O)c1cc(C)c(Cl)cc1C`, the INHIBITION is given as -190%.

With `Cn1nc2c(cc1=O)CN(CCOc1ccccc1C#N)CC2`, the INHIBITION is given as 0.73%. With `Cc1cccc(C(=O)N2C[C@@H](OCc3cccnc3)[C@H]3OCCC[C@@H]32)n1` the figure was -103%; with `CCc1nc(CN2CCCC(N(C)CCc3cccs3)C2)no1` (stereo not given), 12.3%; with `COC(=O)c1ccc(CNCc2cn(C)nc2C)cc1`, -133%. With `O=S(=O)(N1CCCCC1)N1CCCN(CC2CCCO2)CC1` (stereo not given) the figure was -12.8%; with `CN(C)[C@H]1CCN(c2ccnc(C(=O)NCc3ccco3)c2)C1`, -95.2%.

For `Cc1csc(CNC(=O)NCC(O)c2ccc(F)cc2)n1` (stereo not given), the INHIBITION is reported as -12.9%. With `COc1cc(C(C)NCc2cscn2)ccc1SC(F)F` (stereo not given) the figure was 52.5%. With `CNC(=O)[C@@H](c1ccccc1OC)N1CCC[C@H]1C(=O)NCCN(C)C` the figure was -199%.

On to `Cn1ncc2c(NCCC34CCCN3CCC4)nc(C3CCCC3)nc21`, for which the INHIBITION was found to be 63.3%. With `CN(C)c1ccc(C(=O)N(CCO)CC2CC2)c(F)c1` the figure was -93.3%.
